# Data taken from PubChem BioAssay (NCI).
# About 83,000 compounds went through this panel and 20% of them were active in at least one assay; those are over-represented in the sample as a whole.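 Compound tested at a single concentration for 48 hours in 96-well plates; a percent growth value below 10 was scored as active.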 Unmarked numbers belong to inactive results. Active and inactive are the calls of the source.
# Key:
# Test in all cases: NCI-60 one-dose screen, 48 h (100 = growth as untreated, 0 = no growth, -100 = all killed)
# Conditions in all cases: 10 µM unless noted
# T-47D breast = tested on: T-47D breast
# BT-549 breast = tested on: BT-549 breast
# MDA-MB-435 melanoma = tested on: MDA-MB-435 melanoma
# SW-620 colon = tested on: SW-620 colon
# MCF7 breast = tested on: MCF7 breast
# HCT-116 colon = tested on: HCT-116 colon
# HCC-2998 colon = tested on: HCC-2998 colon
# KM12 colon = tested on: KM12 colon
Structure (SMILES),growth (T-47D breast),growth (BT-549 breast),growth (MDA-MB-435 melanoma),growth (SW-620 colon),growth (MCF7 breast),growth (HCT-116 colon),growth (HCC-2998 colon),growth (KM12 colon)
COc1ccccc1S(=O)(=O)Nc1ccc2c3c(cc(-c4ccoc4)nc13)C(=O)N2C,70.1%,78.7%,32.8%,71.3%,35.5%,63%,74.7%,58.1%
CCCCCCCCCCCCCCCCCCNCc1ccc(Cl)cc1,9.34% (active),38.5%,-80.3% (active),-75.8% (active),-71.2% (active),-74.5% (active),-82.8% (active),-77.2% (active)
CN(C)c1ncc(C#Cc2c(F)cccc2F)c2ccccc12,36%,95.7%,105%,97.7%,28.5%,80.1%,97.6%,98%
O=c1c2ccccc2sc2c(N3CCCC3)nc3ccccc3c12,81.2%,111%,112%,95%,65.8%,78%,107%,85.5%
Cc1ccn2cc(Cc3cc(=O)oc4c3ccc3ccccc34)c(=O)nc2c1,85.8%,99.5%,104%,103%,93.8%,101%,100%,101%
Cc1ccc[n+](CC(=O)c2cccc3ccccc23)c1,91.9%,93.8%,102%,106%,98.6%,99.6%,104%,103%
COc1cc(NC(C)CCCN2C(=O)c3ccccc3C2=O)c2nc(C)ccc2c1OC (stereo unspecified),95.1%,103%,111%,97.3%,90.6%,85.4%,95.4%,107%
C=CC(=O)Nc1cccc(Nc2nc(Nc3ccc(OCCOC(F)F)cc3)ncc2F)c1,32.8%,24.5%,9.37% (active),19%,23.9%,36%,35.8%,37.4%
N#Cc1c(N)nc(Cl)c(C#N)c1C(=O)c1ccccc1,42.4%,24.9%,14.6%,43.3%,18.9%,30.2%,76.5%,28%
COc1cc(C(=O)NNC(=O)c2ccccc2O)cc(OC)c1OC,82.5%,120%,96.9%,103%,92.2%,101%,97.1%,103%
C#C[C@@]1(O)[C@@H](CO)O[C@@H](n2cc(Br)c3c(Cl)ccnc32)[C@@H]1O,-17.8% (active),22.6%,56.7%,14.5%,1.48% (active),23.1%,37%,65%
COc1ccc(-c2[nH]c3ccccc3c2/C=C(\C#N)S(=O)(=O)c2ccccc2)cc1,66.7%,80.5%,-5.59% (active),28.6%,6.42% (active),11%,-29.2% (active),7.51% (active)
C=C(C)[C@@H]1C/C=C(\COC(=O)[C@H](OC(C)=O)C(NC(=O)c2ccccc2)c2ccccc2)CC[C@H]2O[C@]2(C)CC/C=C(\C)CC1 (stereo partly specified),68.7% [5 µM],68.5% [5 µM],67% [5 µM],94.8% [5 µM],38.2% [5 µM],42.7% [5 µM],75.5% [5 µM],69.1% [5 µM]
CCN1CCN(Cc2ccc(NC(=O)Nc3cccc(-n4ccc5c(NC(=O)c6ccccc6)nccc54)c3)cc2C(F)(F)F)CC1,74.7%,89.5%,9.58% (active),86.6%,31.4%,75.8%,102%,53.1%
COC1OCC(OS(=O)(=O)c2ccc(C)cc2)C(OC(=O)c2ccccc2)C1OC(=O)c1ccccc1 (stereo unspecified),44.4%,39.1%,-5.87% (active),19.5%,22.6%,32.4%,56.9%,30.7%
O=C(O)c1ccc(-n2cc(/C=N/Nc3ccccc3F)c(-c3ccc(O)cc3)n2)cc1,62.7%,80.3%,74.8%,61.8%,73.7%,71.2%,86.4%,57.9%

Structure (SMILES),growth (T-47D breast),growth (BT-549 breast),growth (MDA-MB-435 melanoma),growth (SW-620 colon),growth (MCF7 breast),growth (HCT-116 colon),growth (HCC-2998 colon),growth (KM12 colon)
COc1cc(-c2nc(N)n(CC(=O)Nc3ccc(/C(C)=N\O)cc3)n2)cc(OC)c1OC,91.2%,108%,82%,95.2%,89.2%,101%,102%,97.3%
CC1(C)N=C(N)N=C(N)N1c1ccc(OCC(=O)Nc2ccccc2)c(Cl)c1,70%,40.6%,25.2%,33%,28.4%,19.2%,29.5%,18.1%
O=C(COc1ccc(Cl)cc1)N1CCN(Cc2ccc3c(c2)OCO3)CC1,78.2%,98.3%,101%,97%,103%,102%,99.9%,102%
CN1C(=O)C2(NN=C(c3cccc4ccccc34)S2)c2ccccc21 (stereo unspecified),5.27% (active),30.1%,57.8%,35.5%,24%,14.8%,51.7%,30.8%
CC(=O)CC/C=C(\C)[C@H](O)[C@H](C)C(=O)O[C@H]1C[C@H](C)C=C2C=C[C@@]3(C)O[C@@H](O)CC(=O)[C@]3(C)[C@H]21,-26.6% (active),-57% (active),-88.3% (active),1.02% (active),-4.71% (active),-20.3% (active),-81.9% (active),-10% (active)
COC(=O)c1oc2c(C(C)=O)c(OCCN3CCCCC3)ccc2c1C,129%,130%,80.8%,103%,105%,89.7%,113%,102%
CCOC(=O)C1=C(N)Oc2cc(OC)ccc2C1c1ccc(F)c(F)c1 (stereo unspecified),36.4%,50.2%,-15.8% (active),21.1%,16.6%,31.8%,54.5%,27%
CCCCCC/C=N/Nc1ccc([N+](=O)[O-])cn1,88.4%,96.2%,101%,102%,90.7%,84.7%,85.9%,99.5%
O=C(Nc1ccc(-n2cc(-c3ccncc3)c(-c3ccc(O)c(Cl)c3)n2)cc1)c1ccc(Cl)c(Cl)c1,36.5%,29.3%,27.1%,37.3%,28.5%,12.3%,33.2%,24.6%
COC(OC)C1(c2ccccc2)NC(=O)NC1=O (stereo unspecified),106%,114%,111%,109%,104%,99.4%,101%,115%
Nc1nccc(=S)[nH]1,99.6%,114%,110%,103%,93.4%,109%,114%,106%
COc1cc(NC(=O)c2cc(OC)c3ccn(C)c3c2)cc2c1C[C@]1(C)CC[C@@H](O)C(C)(C)[C@H]1O2,57.5%,36.9%,64%,57.7%,38.5%,43.6%,74.6%,65.3%
COc1ccccc1S(=O)(=O)Nc1ccc2c3c(cc(-c4cnn(C5CC5)c4)nc13)C(=O)N2C,69.9%,90%,52.4%,68.5%,29.6%,60%,75.4%,56.3%
COc1ccc2c(c1)nnc1c3cccnc3[nH]c21,6.14% (active),4.75% (active),13.8%,-12.5% (active),-43.5% (active),-74% (active),40.6%,30%
O=C(Nc1ccc(-n2cc(-c3ccncc3)c(-c3ccc(O)c(Cl)c3)n2)cc1)c1cc(Cl)cc(Cl)c1,49.3%,25.8%,21.5%,33.6%,33.3%,17.6%,39.3%,24.3%
Nc1ncc(-c2ccc3ncnc(Nc4cncc(Cl)c4)c3c2)cn1,-7.28% (active),64.2%,75.1%,95.8%,37.8%,82.4%,79.7%,82.5%
